High-throughput results from PubChem.
An excerpt weighted towards active compounds, which were near 1.6% of everything screened.
Mito fusion yeast: qHTS Assay for Small Molecule Inhibitors of Mitochondrial Division or Activators of Mitochondrial Fusion. S. cerevisiae fusion-defective mutant growth rescue, CellTiterGlo 48 h. Potency, µM (top dose mostly 46.1 µM), usual class: activators. 320,000 tested, 0.23% active; further: nearly all actives have a fitted effect of over 45% in size
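S. cerevisiae fusion-defective temperature-sensitive mutants (e.g. fzo1-1, mgm1-5) grown 48 h at 37C in YPEG (ethanol/glycerol non-fermentable) medium with 23 nl compound per well; growth rescue read as CellTiterGlo luminescence.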
FUS suppressor: qHTS for Suppressors of FUS Proteinopathy: Primary screen using FUS-linked yeast assay. S. cerevisiae FUS-expressing, growth rescue, OD600, 24 h. Potency, µM (top dose mostly 76.6 µM), hits mostly activators. 390,000 tested, 0.24% active. AID 1347120, 2019; further: nearly all actives have a fitted effect of over 55% in size
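Cultures pregrown in 2.5% raffinose medium are shifted to minimal medium containing 2% galactose to express toxic FUS. Compounds are tested at several concentrations. After 24hr at 30C, growth is quantified at 600 nm absorbance.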
gsp ag: qHTS for Agonist of gsp, the Etiologic Mutation Responsible for Fibrous Dysplasia/McCune-Albright Syndrome: qHTS; gsp mutant cells, cAMP HTRF, 30 min; Potency, µM (series often up to 76.9 µM), usual class: activators; 340,000 tested, 0.13% active; AID 624287, 2012; active means well fitted activation curve with a large enough effect; inconclusive means small, poorly fitted or top-dose-only effect, or another doubt; inactive means no such curve, though single readings can be large or run the other way; cell line not stated here;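 further: phosphodiesterase inhibitor Ro 20-1724 added with compounds to block cAMP breakdown; nearly all actives have a fitted effect of over 60% in size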
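Cells stably selected in G418 were plated at 2000/well, grown 16-24 hr, then given compounds in DMSO with the PDE inhibitor […] (300 uM solution added) for 30 min at 37C; cAMP was read by HTRF.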
ALOX12 inh: Primary qHTS assay for inhibitors of human arachidonate 12S-lipoxygenase (ALOX12): Round 2; Polyunsaturated fatty acid lipoxygenase ALOX12 (Homo sapiens), P18054; purified 12hLO, xylenol orange hydroperoxide absorbance; Potency, µM (highest dose often 108 µM), hits mostly inhibitors; 580,000 tested, 1.1% active
Target sequence (P18054 whole entry, looked up): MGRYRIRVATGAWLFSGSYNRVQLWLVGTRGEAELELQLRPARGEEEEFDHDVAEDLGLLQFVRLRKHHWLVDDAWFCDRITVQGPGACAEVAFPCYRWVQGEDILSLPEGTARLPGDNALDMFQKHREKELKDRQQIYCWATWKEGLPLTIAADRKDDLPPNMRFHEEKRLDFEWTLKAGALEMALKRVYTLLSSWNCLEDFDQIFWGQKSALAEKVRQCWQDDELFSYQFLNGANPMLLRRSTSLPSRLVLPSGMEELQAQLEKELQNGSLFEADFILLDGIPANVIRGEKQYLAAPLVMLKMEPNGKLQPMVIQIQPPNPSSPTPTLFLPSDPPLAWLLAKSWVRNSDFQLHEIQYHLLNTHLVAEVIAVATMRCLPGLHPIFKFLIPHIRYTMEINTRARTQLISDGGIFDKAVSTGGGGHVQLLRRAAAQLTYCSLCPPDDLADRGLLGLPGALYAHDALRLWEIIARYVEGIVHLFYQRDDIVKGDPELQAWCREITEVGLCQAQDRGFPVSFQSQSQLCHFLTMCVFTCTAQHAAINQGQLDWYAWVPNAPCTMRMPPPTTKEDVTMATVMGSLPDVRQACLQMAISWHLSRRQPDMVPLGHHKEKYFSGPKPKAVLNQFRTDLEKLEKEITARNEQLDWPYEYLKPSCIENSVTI
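Purified human 12hLO (150 nM final) in 25 mM Hepes, 0.01% Triton X-100, pH 7.0 was preincubated 15 min at room temperature with compound. Then 40 uM arachidonic acid was added, 30 min. Hydroperoxide was read by Fe-XO absorbance ratio 573/405 nm.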
gsp antag: qHTS for Antagonists of gsp, the Etiologic Mutation Responsible for Fibrous Dysplasia/McCune-Albright Syndrome: qHTS; gsp-mutant cells, cAMP HTRF, 30 min; Potency, µM (doses to about 76.9 µM), actives largely listed as inhibitors; 340,000 tested, 0.4% active; AID 624288, 2012; calls by dose curve; cell line not stated here;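 further: intracellular cAMP measured with PDE inhibitor Ro 20-1724 present during compound exposure; nearly all actives have a fitted effect of over 65% in size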
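Measurement of cellular cAMP by homogeneous time-resolved fluorescence following a 30 min compound exposure at 37C. The PDE inhibitor […] was present throughout; the assay buffer was DPBS with 0.05% BSA and 0.005% Tween 20.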
A number is an active result; i = inactive; ? = inconclusive; nt = no result given; ! = a repeat was not active; [ ] = another dose, or the depositor's remark. Unless noted, the call rests on the fitted dose curve; in most records, active means well fitted curve in the direction sought with a large enough effect; inconclusive means small, poorly fitted or top-dose-only effect, or another doubt; inactive means no such curve, though single readings can be large; an effect the other way counts as inactive or inconclusive.

SMILES | Mito fusion yeast | FUS suppressor | gsp ag | ALOX12 inh | gsp antag
CCOC(=O)c1cc2c(C)n(-c3ccc(OCC)cc3)c(C)c2ccc1=O | i | nt | i | 40µM | ?
CN(CC(=O)NC(=O)NCc1ccco1)Cc1ccc(Cl)cc1 | nt | nt | nt | i | nt
O=C(Nc1ccccc1C(=O)Nc1nnc(C(F)(F)F)s1)c1ccccc1Cl | ? | i | i[15.4 µM] | ? | 31.6µM
OCCOCCNc1ncnc2c1cnn2-c1ccc(Cl)cc1 | i | i | i | i | i
COc1cccc(C2=CC(=O)C[C@H](c3ccc(Cl)cc3)C2)c1 | ? | ? | i | i | i
Cc1ccc(-c2nc(CN(C)CC(=O)N(C)C)co2)c(C)c1 | nt | nt | nt | i | nt
CCOCCCNC(=O)c1nnn2cc(-c3ccccc3)[nH]c(=O)c12 | nt | nt | nt | 18µM | nt
Nc1nc(Cl)cc(N2CCC(c3cc(-c4ccc(Cl)cc4Cl)n[nH]3)CC2)n1 | i | 13µM | i | i | ?
C[S+](=O)([O-])CCn1ncc2cc(OCc3cccc(-c4ccc(F)cc4)c3)ccc21 | nt | nt | nt | i | nt
COc1ccc(OC)c(CNC(=O)C2CCCN(S(=O)(=O)N3CC(C)CC(C)C3)C2)c1 (configuration not stated) | ? | i | i | i | i
N=c1c(C(=O)NCc2ccc3c(c2)OCO3)cc2c(=O)n3ccccc3nc2n1CC1CCCO1 (configuration not stated) | i | ? | 28µM | i | i
Cc1ccc2nc(Cl)c(C3CC(c4ccco4)=NN3S(C)(=O)=O)cc2c1 (configuration not stated) | i | i | i[15.4 µM] | 13µM! | i
O=C(O)c1cc(-c2ccccn2)nc2ccc(Cl)cc12 | nt | nt | nt | i | nt
S=C(NCCN1CCOCC1)Nc1cccc(Cl)c1 | i | i | i[15.4 µM] | i | i
CSc1ccccc1C(=O)Nc1ccccc1C | i | i | i[15.4 µM] | i | i
Cn1c(C(=O)NCc2cccc(F)c2)cc2cc(S(=O)(=O)N3CCCCC3)ccc21 | nt | i | nt | i | nt
c1ccc(COc2ccc(-c3sc(Nc4ccccc4)n[n+]3-c3ccccc3)cc2)cc1 | i | nt | nt | nt | nt
O=C(CNc1ccc(Br)cc1)N(C1CCCCC1)C1CCS(=O)(=O)C1 (configuration not stated) | nt | nt | nt | i | nt
O=C(Nc1ccc(Br)cc1F)c1ccc(-c2ccccc2)cc1 | nt | nt | nt | i | nt
Cn1cccc1CN1CCC2(CC1)C(=NC1CCCCC1)NC(=O)N2c1cc(F)cc(F)c1 | nt | nt | nt | i[6.33 µM] | nt
O=C(c1ccc(CS(=O)Cc2ccccc2Cl)o1)N1CCN(c2cccc(Cl)c2)CC1 (configuration not stated) | 35µM | ? | i | i | 32µM
Cc1ccc(NC(=O)Cc2n[nH]c(=O)c3ccccc23)cc1F | nt | nt | nt | i | nt
O=c1c(O)cccc2cc(O)c(O)c(O)c12 | i | i | i | 13µM | i
COC(=O)[C@@]12CCCCN1[C@H](c1ccc(-c3ccc(F)cc3)c(OC)c1)[C@H]1C(=O)N(C)C(=O)[C@H]12 | nt | i | i | i | i
O=C(c1ccc2c(c1)CCN2S(=O)(=O)c1ccccc1)N1CCN(c2ccc(F)cc2)CC1 | i | 17.8µM! | i | i | i
SMILES | Mito fusion yeast | FUS suppressor | gsp ag | ALOX12 inh | gsp antag
Cn1ccnc1C(NC(=O)CNC(c1ccccc1)c1ccccc1)c1ccc(F)cc1 (configuration not stated) | nt | nt | nt | i | nt
Cn1cc(/C=N/NC(=O)c2cc3cc(Br)ccc3o2)c2ccccc21 | i | i | i[15.4 µM] | i | i
Cc1ccc(-c2nn(-c3ccccc3)cc2/C=N/NC(=O)c2ccc(Br)o2)cc1 | i | i | i | i | 31.6µM
CC(=O)Nc1ccc(S(=O)(=O)N2CCC(C(=O)N[C@@H](C)C(=O)NC3CCCC3)CC2)cc1 | i | i | i | i | 50µM
O=C(O)CN1C(=O)/C(=C\c2cc(Br)ccc2OCc2ccc(Cl)cc2)SC1=S | i | i | i | 20µM | i
CCOC(=O)c1ccc(-c2ccc3oc(-c4ccsc4)cc(=O)c3c2)cc1F | nt | i | nt | i | 7.1µM
Cc1ccc(C(=O)N2CCC3(CC2)Oc2ccc(F)cc2C(=O)C32CC(c3cccnc3)=NO2)s1 (configuration not stated) | i | i | nt | ? | 35µM
Cc1ccc(NC(=S)NCc2ccc3c(c2)cc(C)n3C)c(C)c1 | i | ? | i | 35.5µM | i
N#C/C(=C/c1ccc(OC(F)F)cc1)C(N)=S | nt | nt | nt | 32µM | nt
Cc1ccccc1-c1ccc(COc2ccc3c(cnn3CCC(=O)O)c2)cc1 | nt | nt | nt | 45µM | nt
CCOC(=O)NC1(NC(C)C)Oc2ccccc2O1 | i | i | i | 25µM | i
S=C(NCCN1CCOCC1)N1CCN(c2cccc(Cl)c2)CC1 | i | i | i[15.4 µM] | 5.6µM | i
OCC1CN(Cc2cscn2)CCC12CCN(Cc1ccccc1)CC2 (configuration not stated) | nt | nt | nt | i | nt
CC(C)(C)c1ccc(C(=O)N/N=C/CCc2ccccc2)cc1 | nt | nt | nt | i | nt
Cc1noc(C)c1-c1nc(N2CCOCC2)c2ccccc2n1 | nt | nt | nt | 40µM | nt
N#Cc1ncc(-c2ccc3c(c2)OCCOCCOCCOCCO3)nc1C#N | i | nt | i | ? | i
CCc1ccc(Nc2n[n+](-c3ccccc3)c(-c3ccc(N(CC)CC)cc3)s2)cc1 | i | ? | nt | 40µM | i
CCOc1ccc(C(=S)NC2CCCCC2)cc1OCC | i | i | ? | 35.5µM | i
Oc1ccc(C2=Nn3c(nnc3-c3ccco3)SC2)cc1O | i | i | i | 7.1µM | i
COC(=O)Cn1c(=O)c2c(nc3n2CCCN3Cc2ccccc2)n(C)c1=O | 6.3µM | i | i | i | i
COc1cc(F)cc(-c2ccc(COc3ccc4c(cnn4CCC(=O)O)c3)cc2)c1 | nt | nt | nt | 28µM | nt
Oc1ccc(-c2nc3ccccn3c2Nc2ccc3c(c2)OCCO3)cc1 | nt | i | nt | i | nt
Cc1cc2cc(C(c3nnnn3Cc3ccco3)N3CCc4ccccc4C3)c(=O)[nH]c2cc1C (configuration not stated) | i | 14µM | i | ? | i
CC(=O)Nc1cccc(C(C)NCc2csc(C)n2)c1 (configuration not stated) | nt | nt | nt | 2µM | nt
Cc1sc2ncnc(N3CCC(C(=O)Nc4ccc(OC(F)F)c(Cl)c4)CC3)c2c1C | nt | i | i | i | 28µM
SMILES | Mito fusion yeast | FUS suppressor | gsp ag | ALOX12 inh | gsp antag
Cc1ccc(S(=O)(=O)Nc2ccc3cc([N+](=O)[O-])ccc3c2[N+](=O)[O-])cc1 | nt | i | i | 22.4µM | i
Cc1ccc(-c2cc(C(=O)O)c3cc(Br)ccc3n2)o1 | i | nt | ? | 15.8µM | i
O=C(Nc1cccc(Cl)c1)Nc1cc(S(=O)(=O)N2CCCCC2)ccc1Cl | i | i | i | i | 25µM
O=C(C1=C(O)C(=O)N(CC2CCCO2)C1c1ccccc1Cl)c1ccco1 (configuration not stated) | i | i | ? | 31.6µM | i
O=C(NS(=O)(=O)c1ccccc1[N+](=O)[O-])c1ccccc1 | i | i | i | 11µM | i
Cc1c(C(=O)NC2CCN(Cc3ccccc3)C2)oc2c(Cl)cccc12 (configuration not stated) | 3.5µM | i | i | ? | i
COc1ccc(NC(=O)C2C3C=CC4(O3)C2C(=O)N(CCN2CCCCC2)C4C(=O)NC2CCCC(C)C2C)cc1 (configuration not stated) | 31.6µM | i | i | i | i
CC(C)(C)S(=O)N1Cc2cc(C(=O)N3CCOCC3)nc(-c3cccc(Br)c3)c2[C@@H]1CCO (some centres not stated) | nt | i | nt | 5.01µM | nt
Cc1ccc(C(=O)O)cc1N1C(=O)c2cccc3c([N+](=O)[O-])ccc(c23)C1=O | i | i | i | 5.01µM | i
